Measured values reported in PubChem BioAssay AID1159580 (chemical genetic matrix, 2015).
Among all 5,500 compounds or so, about 2,000 (36%) were called active. Roughly 18% stayed inconclusive and do not appear here. No stated cut-off is given here; in the data, active means normalized growth mostly below about 0.91 (no sharp cut-off); inconclusive means no clear call, values can overlap the other calls; inactive means mostly above about 0.92. This is one part of the list.

Assay: chemical genetic growth profiling, strain panel (AID 1159580);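 further: tested at 20 µM; growth read once vehicle control cultures reached saturation at 30 °C; 1 = growth at the plate median or of vehicle wells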
Conditions: S. cerevisiae deletion strains, growth OD

Measured: normalized growth

CCC(=O)Nc1ccc(Cl)c(Cl)c1
inactive: locus YAL013W, strain DEP1, stronger effect = lower value 0.99 | locus YAL021C, strain ccr4, stronger effect = lower value 0.975 | locus YAL026C, strain drs2, stronger effect = lower value 0.994 | locus YAL030W, strain snc1, stronger effect = lower value 1.01 | locus YBL061C, strain skt5, stronger effect = lower value 0.978 | locus YBR009C, strain hhf1, stronger effect = lower value 0.982 | locus YBR021W, strain FUR4, stronger effect = lower value 0.952 | locus YBR023C, strain chs3, stronger effect = lower value 0.988 | locus YBR171W, strain sec66, stronger effect = lower value 0.983 | locus YBR229C, strain ROT2, stronger effect = lower value 1 | locus YBR231C, strain swc5, stronger effect = lower value 0.982 | locus YBR279W, strain paf1, stronger effect = lower value 0.99 | locus YCL011C, strain gbp2, stronger effect = lower value 0.983 | locus YCL016C, strain dcc1, stronger effect = lower value 0.989 | locus YCL029C, strain bik1, stronger effect = lower value 1.01 | locus YCL061C, strain MRC1, stronger effect = lower value 0.986 | locus YCL069W, strain vba3, stronger effect = lower value 0.996 | locus YCR088W, strain abp1, stronger effect = lower value 0.99 | locus YDL005C, strain med2, stronger effect = lower value 0.981 | locus YDL035C, strain GPR1, stronger effect = lower value 0.988 | locus YDL040C, strain nat1, stronger effect = lower value 0.99 | locus YDL074C, strain BRE1, stronger effect = lower value 0.898 | locus YDL101C, strain DUN1, stronger effect = lower value 0.999 | locus YDL134C, strain PPH21, stronger effect = lower value 1 | locus YDL185W, strain tfp1, stronger effect = lower value 0.99 | locus YDL192W, strain arf1, stronger effect = lower value 0.994 | locus YDR001C, strain nth1, stronger effect = lower value 0.989 | locus YDR069C, strain doa4, stronger effect = lower value 0.971 | locus YDR101C, strain arx1, stronger effect = lower value 0.991 | locus YDR137W, strain rgp1, stronger effect = lower value 1.03 | locus YDR150W, strain NUM1, stronger effect = lower value 0.998 | locus YDR159W, strain sac3, stronger effect = lower value 0.959 | locus YDR162C, strain NBP2, stronger effect = lower value 0.985 | locus YDR195W, strain ref2 0.956 | locus YDR297W, strain sur2, stronger effect = lower value 0.988 | locus YDR318W, strain mcm21, stronger effect = lower value 0.996 | locus YDR334W, strain swr1, stronger effect = lower value 0.996 | locus YDR335W, strain msn5, stronger effect = lower value 0.988 | locus YDR388W, stronger effect = lower value 1 | locus YDR392W, strain spt3, stronger effect = lower value 0.98 | locus YDR502C, strain sam2, stronger effect = lower value 0.998 | locus YEL003W, strain gim4, stronger effect = lower value 0.992 | locus YEL037C, strain rad23, stronger effect = lower value 1 | locus YEL061C, strain CIN8 (second series), stronger effect = lower value 0.978 | locus YEL061C, strain CIN8, stronger effect = lower value 0.994 | locus YER016W, strain bim1, stronger effect = lower value 0.991 | locus YER110C, stronger effect = lower value 0.996 | locus YER111C, strain swi4, stronger effect = lower value 0.989 | locus YER155C, strain BEM2 (second series), stronger effect = lower value 0.998 | locus YER155C, strain BEM2, stronger effect = lower value 1.01 | locus YER167W, strain BCK2, stronger effect = lower value 1 | locus YFR010W, strain ubp6, stronger effect = lower value 0.993 | locus YGL078C, strain dbp3, stronger effect = lower value 1.01 | locus YGL086W, strain mad1, stronger effect = lower value 0.997 | locus YGL167C, strain pmr1, stronger effect = lower value 0.984 | locus YGL173C, strain kem1, stronger effect = lower value 0.978 | locus YGL227W, strain vid30, stronger effect = lower value 0.988 | locus YGL240W, strain doc1, stronger effect = lower value 0.96 | locus YGL248W, strain PDE1, stronger effect = lower value 0.993 | locus YGL253W, strain hxk2, stronger effect = lower value 1 | locus YGR078C, strain PAC10, stronger effect = lower value 0.961 | locus YGR135W, strain pre9, stronger effect = lower value 0.982 | locus YGR229C, strain SMI1, stronger effect = lower value 0.958 | locus YGR252W, strain gcn5, stronger effect = lower value 0.874 | locus YHR013C, strain ard1, stronger effect = lower value 0.971 | locus YHR027C, strain rpn1, stronger effect = lower value 0.994 | locus YHR030C, strain SLT2, stronger effect = lower value 0.978 | locus YHR079C, strain IRE1 (second series), stronger effect = lower value 0.999 | locus YHR094C, strain hxt1, stronger effect = lower value 1 | locus YHR129C, strain ARP1, stronger effect = lower value 0.988 | locus YHR142W, strain chs7, stronger effect = lower value 1 | locus YHR200W, strain rpn10, stronger effect = lower value 1 | locus YIL066C, strain RNR3, stronger effect = lower value 0.991 | locus YIL073C, strain SPO22, stronger effect = lower value 1.01 | locus YIL125W, strain kgd1, stronger effect = lower value 1 | locus YIR030C, strain dcg1, stronger effect = lower value 1 | locus YJL092W, strain hpr5, stronger effect = lower value 0.985 | locus YJL095W, strain BCK1 (second series), stronger effect = lower value 0.996 | locus YJL095W, strain BCK1, stronger effect = lower value 0.924 | locus YJL115W, strain asf1, stronger effect = lower value 0.992 | locus YJL129C, strain trk1, stronger effect = lower value 0.968 | locus YJL134W, strain LCB3, stronger effect = lower value 0.986 | locus YJL154C, strain vps35, stronger effect = lower value 0.998 | locus YJL164C, strain tpk1, stronger effect = lower value 1.01 | locus YJL166W, strain qcr8, stronger effect = lower value 0.986 | locus YJL168C, strain set2, stronger effect = lower value 1 | locus YJL187C, strain SWE1 (second series), stronger effect = lower value 1.01 | locus YJL187C, strain SWE1, stronger effect = lower value 0.984
